Compounds with a hit are over-represented: about 7.6% of the library has one in this group of screens.
SW480 rerep: induces DNA re-replication in SW480 colon adenocarcinoma cells; actives 1.8% (n = 340,000); SW480 DNA re-replication, Hoechst DNA content imaging, 48 h; Potency, µM (titrated, usually from 46.1 µM), actives largely listed as activators; further: nearly all actives have a fitted effect of over 55% in size
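250 cells/well; 23 nL cpd via pin tool; 48 hr, 37 C, 5% CO2; Hoechst 40 min; imager read of total nuclear intensity, ex 405/em 500-530 nm.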
KB-3-1 cytotox: KB-3-1 parental cell cytotoxicity; KB-3-1 viability, CellTiter-Glo ATP luminescence, 72 h; actives 1.4% (n = 400,000); Potency, µM (series often up to 46.1 µM), most hits filed as cytotoxic; further: nearly all actives have a fitted effect of over 60% in size
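Screening of KB-3-1 cells (DMEM, 10% FBS, phenol-red free) ran from lowest to highest compound concentration; after 72 h at 37 °C viability was read luminescently and curves fitted.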
KCNH2 3.1 block: blocks the human KCNH2 3.1 channel isoform; actives 0.95% (n = 340,000); activity change, % (tested at about 1.8 µM); U2OS KCNH2 3.1, thallium flux FluxOr; active compounds read low;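 active means maximum activity change below -70%; inconclusive means maximum activity change from -70% to -50%; inactive means maximum activity change above -50%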;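 further: thallium influx rate constant from kinetic fluorescence after stimulation buffer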
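FluxOr-based Tl+ influx in U2OS cells transduced with KCNH2 3.1 virus; rate constants normalized to DMSO controls.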
MCF10A rerep: DNA re-replication induction in MCF 10a cells. MCF 10A DNA re-replication, Hoechst nuclear intensity, 48 h. Potency, µM (doses to about 46.1 µM), hits mostly activators. actives 2.9% (n = 350,000). AID 624296; further: nearly all actives have a fitted effect of over 50% in size
KCNH2 WT inh: KCNH2 (human, wildtype) channel inhibition; Q12809; U2OS, BacMam KCNH2, thallium flux FluxOr; active compounds read low; activity change, % at 1.84 µM; actives 0.37% (n = 340,000); AID 720551;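 active means maximum activity change below -70%; inconclusive means maximum activity change between -70% and -50%; inactive means maximum activity change above -50%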
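U2OS cells were transduced with wild-type KCNH2 virus (2.03 x 10^8 / mL) for 4 h at room temperature, then cultured overnight at 37 C. Thallium flux was read with FluxOr dye. Rate constants were normalized to DMSO controls.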
KB-V1 cytotox: KB-V1 MDR subline cytotoxicity. KB-V1 MDR cells viability, CellTiter-Glo, 72 h. Potency, µM (series often up to 46.1 µM), most hits filed as cytotoxic. actives 3.4% (n = 400,000); further: nearly all actives have a fitted effect of over 60% in size
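Potencies derive from concentration-effect curves fitted to normalized luminescence (CellTiter-Glo) of KB-V1 cells treated for 72 h at 37 degrees C in phenol-red-free DMEM containing 10% FBS.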
A number is an active result; ! = a repeat was not active. Unless noted, the call rests on the fitted dose curve; in most records, active means well fitted curve in the direction sought with a large enough effect; inconclusive means small, poorly fitted or top-dose-only effect, or another doubt; inactive means no such curve, though single readings can be large; an effect the other way counts as inactive or inconclusive.

CN1CCN(c2ccc(NC(=O)CSc3nnnn3-c3ccccc3Cl)cc2)CC1 was read as SW480 rerep 20.6µM, KB-3-1 cytotox inactive, KCNH2 3.1 block inactive, MCF10A rerep inconclusive, KCNH2 WT inh inactive and KB-V1 cytotox inactive.
`Cc1cc(C)cc(C(=O)Nc2cccnc2)c1` gave SW480 rerep inconclusive, KB-3-1 cytotox inactive, KCNH2 3.1 block inactive, MCF10A rerep inactive, KCNH2 WT inh inactive and KB-V1 cytotox inactive.
O=C1C2C3C=CC(CO)(O3)C2C(=O)N1c1ccccc1-c1ccccc1 (stereo not given) was read as SW480 rerep 10µM, KB-3-1 cytotox inactive, KCNH2 3.1 block inactive, MCF10A rerep 7.3µM, KCNH2 WT inh inactive and KB-V1 cytotox inactive.
CCC(=O)n1nc(-c2cccnc2)nc1NCc1ccccc1 was read as SW480 rerep inactive, KB-3-1 cytotox inconclusive, KCNH2 3.1 block inactive, MCF10A rerep inactive, KCNH2 WT inh inactive and KB-V1 cytotox inactive.
Cc1ccc(Cn2c(=N)c(C(=O)NC3CCCC3)cc3c(=O)n4ccccc4nc32)cc1 was read as SW480 rerep 1.6µM, KB-3-1 cytotox inactive, KCNH2 3.1 block inactive, MCF10A rerep inconclusive, KCNH2 WT inh inactive and KB-V1 cytotox inactive.
`CC1CCCCN1C(=O)CSc1nnc2c(n1)[nH]c1ccc(F)cc12` (stereo not given) gave SW480 rerep inactive, KB-3-1 cytotox inactive, KCNH2 3.1 block inactive, MCF10A rerep inactive, KCNH2 WT inh inactive and KB-V1 cytotox inactive.
`O=C(Nc1cccc([N+](=O)[O-])c1)Nc1cccs1` gave SW480 rerep inactive, KB-3-1 cytotox inactive, KCNH2 3.1 block inactive, MCF10A rerep 0.65µM, KCNH2 WT inh inactive and KB-V1 cytotox inactive.
Screening O=C(CNC(=O)c1ccccc1)N/N=C/c1cc(Br)ccc1O returned SW480 rerep inconclusive, KB-3-1 cytotox inconclusive, KCNH2 3.1 block inactive, MCF10A rerep inactive, KCNH2 WT inh inactive and KB-V1 cytotox inconclusive.
Screening O=C(Nc1ccc2oc(-c3cccnc3)nc2c1)c1cccnc1 returned SW480 rerep inactive, KB-3-1 cytotox inactive, KCNH2 3.1 block inactive, MCF10A rerep inactive, KCNH2 WT inh inactive and KB-V1 cytotox inactive.
For OC[C@H]1O[C@@H](c2nc(-c3ccccc3Br)no2)[C@H](O)[C@@H]1O the results were KB-3-1 cytotox 7.31µM and KB-V1 cytotox inconclusive.
COc1ccccc1OCC(=O)NCC1CCCN(C(=O)c2cccc(C)c2)C1 (stereo not given) was read as KB-3-1 cytotox inactive, KCNH2 3.1 block inactive, KCNH2 WT inh inactive and KB-V1 cytotox inactive.
Cc1ccc2nc(SC(C)C(=O)NC3CCCc4ccccc43)[nH]c2c1 (stereo not given) was read as KB-3-1 cytotox inactive, KCNH2 3.1 block inactive, MCF10A rerep inconclusive, KCNH2 WT inh inactive and KB-V1 cytotox 21µM.
For COc1ccc(-c2cc(C(F)(F)F)nc(NCc3cccs3)n2)cc1 the results were SW480 rerep inactive, KB-3-1 cytotox inactive, KCNH2 3.1 block inactive, MCF10A rerep inactive, KCNH2 WT inh inactive and KB-V1 cytotox inactive.
CCCN1CCC2(CC1)NC(C(=O)O)Cc1c2[nH]c2ccccc12 (stereo not given) was read as SW480 rerep inactive, KB-3-1 cytotox inactive, KCNH2 3.1 block inactive, MCF10A rerep inactive, KCNH2 WT inh inactive and KB-V1 cytotox inactive.
For COc1ccccc1NC(=O)Cn1cc(C#N)c2ccccc21 the results were SW480 rerep inactive, KB-3-1 cytotox inconclusive, KCNH2 3.1 block inactive, MCF10A rerep inactive, KCNH2 WT inh -254.2 and KB-V1 cytotox inactive.
For COC(=O)[C@@]12C[C@@H](CC(=O)NCCCN3CCCC3=O)C(=O)N(CCc3ccc(OC)c(OC)c3)C1=CCC(C)(C)C2 the results were KB-3-1 cytotox inactive and KB-V1 cytotox inactive.
`COC(=O)Nc1nc(-c2ccccc2)c(C(=O)c2ccccc2)s1` gave SW480 rerep 0.41µM, KB-3-1 cytotox 0.16µM, KCNH2 3.1 block inactive, MCF10A rerep 0.23µM, KCNH2 WT inh inactive and KB-V1 cytotox inconclusive.
